Screening data: PubChem BioAssay, several laboratories
Compounds with a hit are over-represented: about 4.1% of the library has one in this group of screens.
MEKK3 PB1 HTS: modulators of MEKK3-MEK5 PB1 binding, primary screen, biochemical, wildtype MEKK3, multiplex bead flow cytometry, Alexa488-MEK5; bead-based flow cytometry, Alexa488-MEK5 binding to MEKK3; actives lie on both sides; 0 = blocked by unlabeled MEK5, 100 = vehicle; binding response (% of control), % at 10 µM; hit rate 1.4% among 290,000;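 active = binding response more than 3 SD above or below the average of its plate-row segment, actives on both sides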;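 also: Alexa488 bead fluorescence after subtracting the streptavidin-only scavenger bead signal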
Target sequence (Q99759 whole entry, looked up): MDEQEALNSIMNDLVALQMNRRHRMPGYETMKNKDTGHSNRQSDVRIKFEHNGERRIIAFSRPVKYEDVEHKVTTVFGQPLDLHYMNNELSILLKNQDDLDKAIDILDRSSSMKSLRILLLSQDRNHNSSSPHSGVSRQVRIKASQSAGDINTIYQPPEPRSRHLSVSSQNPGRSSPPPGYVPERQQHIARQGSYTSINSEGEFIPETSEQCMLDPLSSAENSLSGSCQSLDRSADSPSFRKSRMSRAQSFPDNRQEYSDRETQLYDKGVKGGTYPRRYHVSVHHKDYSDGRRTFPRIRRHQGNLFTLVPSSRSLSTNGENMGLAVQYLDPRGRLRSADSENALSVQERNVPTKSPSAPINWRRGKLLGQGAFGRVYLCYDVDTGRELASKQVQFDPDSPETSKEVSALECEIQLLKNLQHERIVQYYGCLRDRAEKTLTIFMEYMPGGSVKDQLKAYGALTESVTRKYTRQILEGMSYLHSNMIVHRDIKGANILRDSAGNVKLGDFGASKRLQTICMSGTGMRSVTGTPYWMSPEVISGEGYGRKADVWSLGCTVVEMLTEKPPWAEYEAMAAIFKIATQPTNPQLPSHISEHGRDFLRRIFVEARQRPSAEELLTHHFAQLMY
CHT PAM: CHT positive allosteric modulators, primary screen, cell-based, membrane potential dye, choline EC20 | High affinity choline transporter 1 (Homo sapiens), Q9GZV3 | hit rate 0.49% among 310,000 | B-score at 10 µM | CHT-expressing cells; hits give high values; LV-AA mutant CHT in HEK293 cells;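 active = initial fluorescence not abnormally high and integrated response B-score, plate-corrected, over 3 SD above library mean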
MEKK2wt PB1 HTS: modulators of MEK5 binding to wildtype MEKK2, primary screen, biochemical, multiplex bead flow cytometry, Alexa488-MEK5; hit rate 1.1% among 290,000; binding response (% of control), % at 10 µM; Alexa488-MEK5 binding to MEKK2 WT; actives lie on both sides; Mitogen-activated protein kinase kinase kinase 2 (Homo sapiens), Q9Y2U5; in the data active = binding response below about 67% or above about 130%
SUMO Mot1 rescue: yeast Mot1-301 growth rescue at high temperature, primary screen, SUMOylation pathway inhibitor project, S. cerevisiae, ATP luminescence, 38.5C; AID 2716, 2010; hit rate 1% among 320,000; growth rescue, % at 18.8 µM; S. cerevisiae Mot1-301 growth rescue; percent above DMSO median, 100 means doubled;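 active = every valid replicate shows activation above 250% relative to neutral control wells; inactive = the rest, any valid replicate at or below 250%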
MEKK2 mut-MEK5: MEK5 binding signal on mutant MEKK2 PB1, primary screen, biochemical, multiplex bead flow cytometry, Alexa488-MEK5; percent response, % at 10 µM; Alexa488-MEK5 binding to MEKK2 mutant; hit rate 0.35% among 290,000; AID 1530, 2009; in the data active = percent response above about 24%, passing the limit was not always enough
CHT block: inhibitors of human choline transporter CHT; CHT-expressing cells, membrane potential dye, choline response; hits give low values; B-score at 10 µM; hit rate 0.86% among 310,000;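 active = B-score over 3 SD under the library average, and starting fluorescence ratio not unusually high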;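 also: choline stimulus applied at its EC90 after an EC20 pre-addition; B-score computed on integrated fluorescence ratio after choline addition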
MEKK2wt confirm: modulators of MEK5 binding to wildtype MEKK2, confirmation, biochemical, single concentration, multiplex bead flow cytometry. shares compounds with MEKK3 PB1 HTS. Alexa488-MEK5 binding to MEKK2 WT; actives lie on both sides. binding response (% of control), % at 10 µM. hit rate 2.4% among 5,900. AID 1892, 2009; in the data active = binding response below about 16% or above about 210%; inactive = in between
MEKK2mut confirm: mutant MEKK2 PB1-MEK5 binding signal retest – biochemical, single concentration, multiplex bead flow cytometry, confirmation. shares compounds with MEKK3 PB1 HTS. percent response, % at 10 µM. hit rate 2% among 5,900. Alexa488-MEK5 binding to MEKK2 mutant; in the data active = percent response mostly above about 71%, no sharp cut-off; inactive = mostly below about 38%;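 also: higher means compound restores mutant binding toward wildtype level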
MEKK3 confirm: MEKK3 wild-type PB1 binding to MEK5, inhibitors, confirmation, biochemical, bead multiplex flow cytometry, single concentration, wildtype; shares compounds with MEKK3 PB1 HTS; Alexa488-MEK5 binding to MEKK3; hits give low values; binding response (% of control), % at 10 µM; hit rate 1.8% among 5,900; AID 1894, 2009;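 active = binding response below 72% of control, or above a set upper limit, though filed actives all read lower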;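 also: lower values mean stronger disruption of MEK5 binding to MEKK3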
Each line names hits and unclear results; the compound was inactive in the other large screens (follow-up assays come after a bar, where shown); [ ] = dose if it differs, or a comment.

COc1ccccc1S(=O)(=O)Cc1ccc(C(=O)NCCN2CCCCCC2)o1	MEKK2wt PB1 HTS 135 | MEKK2wt confirm inactive | MEKK2mut confirm inactive | MEKK3 confirm inactive
O=C(Nc1ccccc1)/C(=C\c1ccncc1)NC(=O)c1ccccc1	MEKK3 PB1 HTS 131 | MEKK2wt confirm inactive | MEKK2mut confirm inactive | MEKK3 confirm inactive
Cc1ccc(S(=O)(=O)N(C)C)cc1NC(=S)NNC(=O)C1CC1	MEKK3 PB1 HTS 131 (no result: SUMO Mot1 rescue) | MEKK2wt confirm inactive | MEKK2mut confirm inactive | MEKK3 confirm inactive
O=C1NC(c2ccccc2)=N/C1=C/c1ccco1	MEKK3 PB1 HTS 138 | MEKK2wt confirm inactive | MEKK2mut confirm inactive | MEKK3 confirm inactive
COc1ccccc1NC(=O)CSCc1nc2ccccc2[nH]1	none
COc1ccc(CCC(C)NCc2ccc(Cl)c(Cl)c2)cc1 (centres undefined)	none
O=C1S/C(=C/c2ccccc2)C(=O)N1CC(O)Cn1c2ccccc2c2ccccc21 (centres undefined)	MEKK3 PB1 HTS 75[inhibitor] | MEKK2wt confirm inactive | MEKK2mut confirm inactive | MEKK3 confirm inactive
C#CCOCCOCCOCCNc1nc(N2CCN(C(=O)[C@H]([C@@H](C)CC)n3cc([C@@H](N)CO)nn3)CC2)nc(N2CCN(C(=O)[C@H](Cc3cc4ccccc4[nH]3)n3cc([C@@H](N)Cc4ccc(O)cc4)nn3)CC2)n1	MEKK2wt PB1 HTS 155 | MEKK2wt confirm 231 | MEKK2mut confirm 114 | MEKK3 confirm inactive
C=C1CC[C@@]23CC[C@]4(C)[C@@](OC2=O)([C@@H]3C1)[C@H]1O[C@H]1C1[C@@]2(C)CC[C@H](O)C(C)(C)C2CC[C@]14C (some centres undefined)	none (no result: MEKK3 PB1 HTS, MEKK2wt PB1 HTS, MEKK2 mut-MEK5)
COc1ccc(CN2CCC(n3nccc3NC(=O)C3CCCC3)CC2)cc1	MEKK2wt PB1 HTS 144 | MEKK2wt confirm inactive | MEKK2mut confirm inactive | MEKK3 confirm inactive
COc1ccc(OCC(O)Cn2c(N)nc3c2c(=O)[nH]c(=O)n3C)cc1 (centres undefined)	none
Cc1ccc2[nH]c3c(=O)n(CC(=O)NCCCN4CCN(c5ccc(F)cc5)CC4)ncc3c2c1	none
Cc1ccc(-c2nnc(-n3nc(C)cc3C)c3ccccc23)cc1	MEKK3 PB1 HTS 137 | MEKK2wt confirm inactive | MEKK2mut confirm inactive | MEKK3 confirm inactive
CC(=O)OC1OCCOC1NC(=S)NCc1ccco1 (centres undefined)	MEKK3 PB1 HTS 1.0[inhibitor] (no result: MEKK2wt PB1 HTS, SUMO Mot1 rescue) | MEKK2wt confirm inactive | MEKK2mut confirm inactive | MEKK3 confirm inactive
O=C(Nc1ccccc1N1CCOCC1)c1ccccc1NS(=O)(=O)c1ccc(F)c(F)c1	none
COc1cccc(CNC(=O)c2ccccc2SCC(=O)N2CCCC2)c1	none (no result: MEKK3 PB1 HTS, MEKK2wt PB1 HTS, MEKK2 mut-MEK5)
Cc1cc(=O)n2nc(N3CCC(C(=O)NCCc4ccccc4)CC3)sc2n1	none
COc1ccc(Cn2ccnc2SCC(=O)Nc2cccc(NC(C)=O)c2)cc1	none
C#CCOCCOCCOCCNc1nc(N2CCN(C(=O)[C@H](CCCCN)n3cc([C@@H](N)CO)nn3)CC2)nc(N2CCN(C(=O)[C@H](Cc3cc4ccccc4[nH]3)n3cc([C@@H](N)CO)nn3)CC2)n1	MEKK2wt PB1 HTS 139.0 | MEKK2wt confirm inactive | MEKK2mut confirm inactive | MEKK3 confirm inactive
Cc1nc(NC(=O)c2ccccc2)sc1-c1csc(NCCc2ccccc2)n1	MEKK3 PB1 HTS 49[inhibitor] | MEKK2wt confirm inactive | MEKK2mut confirm inactive | MEKK3 confirm inactive
CC(C)CCNC(=O)COc1ccc2c(c1)C(=O)CC(C)(C)O2	none
